Our source for the inhibition values is PubChem BioAssay AID1662 (Broad Institute, 2009).

Among all 300,000 compounds or so, about 4,000 (1.3%) were called active.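 The calls were made as follows: active = mean replicate score, as percent of positive control median, at least 50; inconclusive = mean below 50 but one replicate at or above 50; inactive = mean and every replicate below 50.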 What follows is part of a selection rich in actives, with near analogues and random picks from the rest.

This assay is described as follows: S. pyogenes SKKanGAS growth inhibitors in kanamycin, primary screen, streptokinase expression inhibitor project, SKKanGAS strain, BacTiter-Glo luminescence (AID 1662).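 Also: strain carries kanamycin resistance gene driven by streptokinase promoter and grows in 40 µg/ml kanamycin; loss of luminescence reflects streptokinase promoter inhibition or plain growth inhibition; 0% = median of DMSO wells and 100% = positive control at its reference dose.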 Conditions: 6 h, at 7.5 µM, stronger effect = higher value.
For `CCOc1ccccc1/C=N/Nc1nc2ccccc2o1`, the inhibition is 2.09% (inactive).

For `O=C(Nc1cccc(Cl)c1)c1cncn1-c1ccc(F)cc1`, the inhibition is -0.257% (inactive).

In the case of `Brc1ccccc1C1Nc2cccc3cccc(c23)N1`, the inhibition is 56.8% (active).

Regarding `O=C(c1ccco1)N1CCN(C(=O)c2cc(-c3ccccc3F)no2)CC1`, the inhibition is 63.3% (active).

On to `CCOCCCNc1nc(-c2ccccc2)nc2ccccc12`, for which the inhibition was -2.19% (inactive).

As for `O=C(NCC(c1cccs1)N1CCOCC1)c1cc(-c2ccccn2)nc2ccccc12` (centres undefined), the inhibition was -7.21% (inactive).

With `Cc1ccc(C2Nc3cccc4cccc(c34)N2)cc1`, the inhibition is 9.05% (inactive).

On to `O=C(COC(=O)CSc1nnc(-c2ccc(Cl)cc2)o1)Nc1cc(Cl)cc(Cl)c1`, for which the inhibition is 3.37% (inactive).

Take `COc1ccc(NC(=O)Nc2cccc3cccnc23)cc1`: the inhibition was -7.39% (inactive).

With `c1ccc2c(c1)OCC(CNc1ncnc3nc[nH]c13)O2` (centres undefined), the inhibition is 0.403% (inactive).

As for `CSCCC(NS(=O)(=O)c1ccccc1F)C(=O)N1CC=C(c2ccccc2)CC1` (centres undefined), the inhibition is -1.43% (inactive).

For `CC1(C)S[C@@H]2[C@H](NC(=O)COc3ccccc3)C(=O)N2C1C(=O)OCc1ccccc1` (some centres undefined), the inhibition is 97% (active).

For `CCOC(=O)c1c(-c2ccccc2)oc2ccc(OCC(N)=O)cc12`, the inhibition was -10.7% (inactive).

Take `O=C1c2ccccc2-c2ncnc3c(N4CCOCC4)cc(N4CCOCC4)c1c23`: the inhibition was 13.7% (inactive).

Take `COc1cccc(OC)c1C(=O)NC(=S)Nc1ccc(N2CCOCC2)c(Cl)c1`: the inhibition was 4.82% (inactive).

For the compound `Cc1ccc(Cl)cc1N1CCN(C(=O)c2cccc3c(=O)c(C)c(-c4ccccc4)oc23)CC1`, the inhibition was 52.6% (active).

With `CN(C)c1ccc(/C=N/N(Cc2ccccc2)c2ccccc2)cc1`, the inhibition is -5.9% (inactive).

As for `O=C(/C=C/c1cnc2ccccc2n1)NC1CCCCCC1`, the inhibition was 2.73% (inactive).

Turning to `Cc1cc(C)c(S(=O)(=O)Nc2c(C)n(C)n(-c3ccccc3)c2=O)cc1[N+](=O)[O-]`, the inhibition is 4.05% (inactive).

Turning to `Cc1ccc(C(=O)Nc2nnc(C3=COCCO3)o2)cc1C`, the inhibition was 85.9% (active).

On to `Cc1[nH]n(-c2ccccc2)c(=O)c1/C=N/NC(=O)c1ccoc1C`, for which the inhibition is -29.8% (inactive).

In the case of `COc1cccc(/C=N/NC(=O)c2[nH]nc3c2CCc2ccccc2-3)c1O`, the inhibition is 79% (active).

For the compound `CC(C)(C)n1nnc(CCc2nnn(C(C)(C)C)n2)n1`, the inhibition was -4.02% (inactive).

Regarding `CC(C)CCC(C)NC(=O)c1ccc2nccnc2c1` (centres undefined), the inhibition was -6.24% (inactive).

On to `O=C(N/N=C/c1ccc([N+](=O)[O-])o1)c1cn(-c2ccccc2)nc1-c1ccc(F)cc1`, for which the inhibition was 85.5% (active).

For the compound `Oc1c(CN2CCN(c3ccc(F)cc3)CC2)cc(Cl)c2cccnc12`, the inhibition is 81.2% (active).

With `CC(=O)c1cccc(NC(=O)C2CCN(C(=O)c3ccccc3Cl)CC2)c1`, the inhibition is -0.79% (inactive).

Turning to `COCC1CCN(C(=O)CCc2nnc(C3(c4ccc(Cl)cc4)CCC3)o2)C1` (centres undefined), the inhibition is 49.5% (active).

Turning to `C/C(=N\NC(=O)c1ccc(C)cc1)C1C(=O)c2ccccc2C1=O`, the inhibition was 52.3% (active).

Consider `Oc1cccc2ccc(/C=C/c3ccc(Br)s3)nc12`, for which the inhibition was 77.1% (active).

In the case of `CCOc1[nH]n(-c2ccc(Cl)cc2)c(=O)c1C=Nc1ccc(O)cc1`, the inhibition is 2.84% (inactive).

For `O=C1c2ccccc2C2=Nc3ccccc3SC(c3ccccc3F)C12` (centres undefined), the inhibition was 52.9% (active).

Regarding `O=C(NC1CC1)c1ccc(-c2ccccc2)cc1`, the inhibition is 1.81% (inactive).

On to `COc1ccc(-c2nn(-c3ccccc3)cc2/C=C2/SC(=S)N(CCCC(=O)O)C2=O)c(C)c1`, for which the inhibition is 46.2% (inactive).

Regarding `Clc1ccc(C2CC(c3cccs3)n3ncnc3N2)cc1Cl` (centres undefined), the inhibition is -0.937% (inactive).

In the case of `COc1cccc(N2CC(NS(=O)(=O)c3ccc(Cl)cc3)CC2=O)c1` (centres undefined), the inhibition was 3.83% (inactive).

Turning to `CC(C)C(=O)Nc1cccc(NC(=S)NC(=O)C(c2ccccc2)c2ccccc2)c1`, the inhibition was 22.1% (inactive).

Consider `Cc1ccccc1NC(=O)CNc1ccccc1N1CCCCC1`, for which the inhibition was 9.21% (inactive).

As for `c1ccc(-c2cc3c(NCC4COc5ccccc5O4)ncnc3s2)cc1` (centres undefined), the inhibition is 74.2% (active).

On to `C[C@H](NC(=O)c1nc[nH]c1C(=O)N[C@@H](C)C(=O)OC(C)(C)C)C(=O)OC(C)(C)C`, for which the inhibition was 1.23% (inactive).

For the compound `COc1cc(NS(=O)(=O)c2ccc(N/C=C(\C=O)c3nc4cc(Cl)ccc4o3)cc2)nc(OC)n1`, the inhibition was 22% (inactive).

With `CCC(CC)c1nnc(NC(=O)C2CCN(C(=O)c3ccco3)CC2)s1`, the inhibition was -3.32% (inactive).

`Cc1ccc(SCc2c(C(=O)N/N=C/c3cccnc3)nnn2-c2nonc2N)cc1`: the inhibition was 3.15% (inactive).

For the compound `CCc1ccc2nc3sc(C(=O)Nc4nnc(CC)s4)c(N)c3cc2c1`, the inhibition is 95.3% (active).

Consider `COc1ccccc1NC(=S)N1CCN(c2ccc(F)cc2)CC1`, for which the inhibition was -4.99% (inactive).

As for `COc1ccc(Cl)cc1C(=O)NNC(=S)NC1CCCC1`, the inhibition is -3.8% (inactive).

With `CSCc1nnc(NC(=O)c2ccc(S(=O)(=O)N3CCCCC3C)cc2)o1` (centres undefined), the inhibition is 39.4% (inactive).

In the case of `NC1=NC(=O)C(Cc2cccc(Cl)c2Cl)S1` (centres undefined), the inhibition was -7.45% (inactive).

In the case of `O=C(Nc1ccccc1Cl)/C(Cl)=C(\Cl)S(=O)c1ccccc1` (centres undefined), the inhibition is 75.1% (active).

As to `O=C(NCCCN1CCOCC1)c1cc(-c2ccccc2F)no1`, the inhibition is 26.3% (inactive).

Regarding `COc1cc(OC)c(/C=N/NC(=O)c2ccc([N+](=O)[O-])cc2)cc1Br`, the inhibition was -10.8% (inactive).

Regarding `O=[N+]([O-])c1ccc(S(=O)(=O)Nc2cccc(-c3ccc(N4CCCC4)nn3)c2)cc1`, the inhibition was 0.0506% (inactive).

Take `Clc1ccc(Cl)c(Oc2ccc(Oc3nc(Cl)ccc3Cl)cc2)n1`: the inhibition is -7.12% (inactive).

As to `CC(=O)NC(Cc1c[nH]c2ccccc12)C(=O)O` (centres undefined), the inhibition was 4.27% (inactive).

Consider `Cn1ncc2c(NNC(=O)Cc3cccc4ccccc34)ncnc21`, for which the inhibition was -0.379% (inactive).

As for `O=C(NCC(c1ccco1)N1CCc2ccccc2C1)c1ccccc1Cl` (centres undefined), the inhibition was 17.4% (inactive).

On to `Cc1ccsc1C(=O)OCC(=O)c1cc(C)n(CC2CCCO2)c1C` (centres undefined), for which the inhibition was 9.42% (inactive).

On to `O=C(Nc1cccc(C(F)(F)F)c1)c1ccc(N2CCNCC2)c([N+](=O)[O-])c1`, for which the inhibition is -0.102% (inactive).

As to `O=S(=O)(c1cc(Cl)ccc1Cl)N1CCN(Cc2ccco2)CC1`, the inhibition was 2.62% (inactive).

`CS(=O)(=O)c1ccc(Cl)c(NC(=O)Nc2ccccc2)c1`: the inhibition was -0.376% (inactive).

As to `CN(C)CCn1c2c(c(SCC(=O)Nc3ccccc3C(F)(F)F)nc1=O)CCCC2`, the inhibition was -16.8% (inactive).

Consider `Oc1ccc(/C=N/N(Cc2ccccc2)c2ccccc2)cc1`, for which the inhibition is 77.6% (active).

In the case of `CC(C)N1CCC(=NNc2ccc([N+](=O)[O-])cc2S(=O)(=O)N2CCOCC2)CC1`, the inhibition is 17.1% (inactive).

As for `CCN(CC(=O)Nc1cc(Cl)ccc1C)C(=O)CN1C(=O)NC2(CCCC2)C1=O`, the inhibition was 9.28% (inactive).

For `CCCCc1nc(NCc2ccccc2)c(C#N)c2c1CCCC2`, the inhibition was 60% (active).

With `COc1ccc(N2CCC(CNC(=S)Nc3c(C)cccc3C)C2)cc1` (centres undefined), the inhibition is -4.36% (inactive).

Take `CC1Cc2cc(/C(O)=C3\C(=O)C(=O)N(Cc4cccnc4)C3c3ccccc3F)ccc2O1` (centres undefined): the inhibition is 12.9% (inactive).

Take `Cn1cccc1C(=O)N1CCc2ccccc2C1`: the inhibition is 10.2% (inactive).

`CCN1CCN(C(=O)N(Cc2ccc(Cl)cc2)S(=O)(=O)c2ccc(C)cc2)CC1`: the inhibition was -0.707% (inactive).

For `CCOC(=O)c1cnc(-n2nc(C)cc2C)nc1NNc1cc(C)nc(-c2ccccc2)n1`, the inhibition was 101% (active).

For the compound `CCCNC(=O)CCn1cc(-c2ccc(OC)cc2)nc1CCN`, the inhibition was -0.358% (inactive).

Take `COc1cc2ccccc2cc1C(=O)Nc1ccncc1`: the inhibition is -4.59% (inactive).

Regarding `COc1ccc(CC(=O)NCC(=O)N/N=C/c2cc(Br)ccc2OC)cc1`, the inhibition was 4.99% (inactive).

`O=C(NNc1ccccc1Cl)C(O)(c1cccc(C(F)(F)F)c1)c1cccc(C(F)(F)F)c1`: the inhibition is 98.2% (active).

For `CN(C)CCN(Cc1ccccc1)S(=O)(=O)c1csc(C(N)=O)c1`, the inhibition is -1.24% (inactive).

Turning to `O=C(CN1C(=O)/C(=C/c2ccccc2F)Sc2ccccc21)NCc1cccnc1`, the inhibition is -8.35% (inactive).

For `COc1ccc2sc(N(CCCN(C)C)C(=O)c3ccc(S(=O)(=O)N(C)C4CCCCC4)cc3)nc2c1`, the inhibition was -0.457% (inactive).

Turning to `CSCCC(NC(=O)COc1ccccc1)C(=O)OCC(=O)c1cc2ccccc2o1` (centres undefined), the inhibition is -0.0582% (inactive).

As to `CCCN(CC(=O)Nc1ccccc1OC)C(=O)CCC(=O)c1ccc(F)cc1`, the inhibition is -6.42% (inactive).

Take `CCCCCCOc1ccc(OC(=O)c2cccnc2)cc1`: the inhibition was -1.41% (inactive).

With `COc1ccc(-n2c(SCC(=O)Nc3ccc4c(c3)OCO4)nnc2C(C)N2CCCCC2)cc1` (centres undefined), the inhibition was -5.05% (inactive).

For `N/C(=N/O)c1cccn1Cc1ccccc1[N+](=O)[O-]`, the inhibition was 0.341% (inactive).

In the case of `O=C(CCNC(=O)c1ccc(Br)cc1)NCCCc1ccccc1`, the inhibition is -14.7% (inactive).

Take `CCCCCCn1cc(C(=O)O)c(=O)c2cc(F)c(N3CCCCC3)cc21`: the inhibition was 10% (inactive).

As for `CCCCCCCCc1c(O)nc(-n2[nH]c(C)c(CCO)c2=O)[nH]c1=O`, the inhibition is 9.64% (inactive).

`COc1ccccc1/C=N\Nc1cc(C)nc(-n2nc(C)cc2C)n1`: the inhibition is 101% (active).

With `C=CCSc1nc2c(c(=O)[nH]c(=O)n2C)n1Cc1ccccc1`, the inhibition was -11.2% (inactive).

As to `N#C/C(=C(\O)C(F)(F)F)c1nnc2n1CCCCC2`, the inhibition is 7.62% (inactive).

Take `Cc1cccc(NC(=S)Nc2ccc3cn[nH]c3c2)c1`: the inhibition is 2.46% (inactive).

Turning to `CC1(C)c2[nH]c3ccccc3c2C[C@H]2C(=O)N(N)CC(=O)N21`, the inhibition was 1.39% (inactive).

As to `O=C(Nc1cc(C(F)(F)F)ccc1Cl)C(=O)N1CCCCC1`, the inhibition was -4.87% (inactive).

With `O=C(c1ccc(F)cc1)C1CCN(Cc2cn[nH]c2-c2ccccc2)CC1`, the inhibition was -0.535% (inactive).

On to `COC(=O)C1=C(C)NC(=O)CC1c1ccccc1OC` (centres undefined), for which the inhibition is 4.98% (inactive).

For the compound `COc1cc(C)c(S(=O)(=O)N2CCOCC2)c(C)c1C`, the inhibition was 0.811% (inactive).

As usually defined, the inhibition is the relative decrease from the control value, in per cent.
